# Calls of active or inactive are those of the source. The calls were made as follows: active = hit-call score of the fitted dose curve at least 0.9, where 1 is the maximum; inactive = score below 0.9.
# How the values were obtained:
# [1] = target: Bile acid receptor (Homo sapiens) (UniProt Q96RI1); test: ATG_IR1_CIS: Attagene CIS-FACTORIAL HepG2 Assay for human Nuclear Receptor Subfamily 1 Group H Member 4 (NR1H4), IR1 submotif (AID 2282946); conditions: IR1 reporter transcription, actives raise or lower the signal
# Sequence of Bile acid receptor (Homo sapiens) (Q96RI1 whole entry, looked up): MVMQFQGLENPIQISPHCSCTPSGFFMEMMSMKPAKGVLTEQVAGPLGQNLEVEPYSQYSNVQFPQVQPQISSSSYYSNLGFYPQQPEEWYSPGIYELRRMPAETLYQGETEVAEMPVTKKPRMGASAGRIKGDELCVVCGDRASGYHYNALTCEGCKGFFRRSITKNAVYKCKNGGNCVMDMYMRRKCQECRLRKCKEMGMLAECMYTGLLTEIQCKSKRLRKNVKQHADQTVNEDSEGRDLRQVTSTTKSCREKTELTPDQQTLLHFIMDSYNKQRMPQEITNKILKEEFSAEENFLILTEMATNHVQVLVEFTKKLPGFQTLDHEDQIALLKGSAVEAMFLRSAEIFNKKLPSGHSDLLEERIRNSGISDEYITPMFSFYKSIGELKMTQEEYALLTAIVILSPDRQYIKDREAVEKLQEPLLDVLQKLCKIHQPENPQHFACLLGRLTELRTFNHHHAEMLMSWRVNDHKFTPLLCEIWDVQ
# Procedure, shortened: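 Fluorescence of capillary-separated, HpaI-digested RT-PCR reporter products gave IR1-element mRNA induction in HepG2 cells 24 h after dosing. Endogenous transcription factors drove the cis-regulated reporters; activity was fitted bidirectionally against DMSO.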
# [2] = ATG_GRE_CIS: Attagene CIS-FACTORIAL HepG2 Assay for human Glucocorticoid Response Elements (GRE) (AID 2282947); conditions: HepG2 GRE cis-reporter, Attagene multiplex mRNA; actives raise or lower the signal
# Procedure, shortened: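 Read-out: fluorescent reporter-transcript fragments separated by capillary electrophoresis after RT-PCR. Transiently transfected HepG2 cells carrying cis-element-driven reporter units were dosed for 24 h; gain or loss of signal fitted against DMSO control.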
# [3] = ATG_ISRE_CIS: Attagene CIS-FACTORIAL HepG2 Assay for human Interferon Regulatory Factor 1 (IRF1) binding to an Interferon-Stimulated Response Element (ISRE) (AID 2282948); conditions: HepG2 ISRE cis-reporter (Attagene), mRNA transcription readout; actives raise or lower the signal
# Procedure, shortened: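 Read-out: fluorescent RT-PCR products resolved by capillary electrophoresis, reporting endogenous transcription factor activity via ISRE-driven reporter mRNA in transfected HepG2 cells dosed for 24 h; gain or loss fitted relative to DMSO.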
# [4] = ATG_M_06_CIS: Attagene CIS-FACTORIAL HepG2 Assay for M06 Transcription Factor (Internal Marker) (AID 2282950); conditions: HepG2 Attagene CIS-FACTORIAL M06 internal marker reporter; actives raise or lower the signal
# Procedure, shortened: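 Serves as a background control readout. Transfected HepG2 exposed to compounds for 24 h, then reporter transcripts quantified by fluorescent RT-PCR and capillary electrophoresis. Both directions fitted against DMSO baseline.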
# [5] = target: Hypoxia-inducible factor 1-alpha (Homo sapiens) (UniProt Q16665); test: ATG_HIF1a_CIS: Attagene CIS-FACTORIAL HepG2 Assay for human Hypoxia Inducible Factor 1 (HIF1A) (AID 2282951); conditions: HepG2 Attagene cis-factorial HIF1a reporter transcription; actives raise or lower the signal
# Sequence of Hypoxia-inducible factor 1-alpha (Homo sapiens) (Q16665 whole entry, looked up): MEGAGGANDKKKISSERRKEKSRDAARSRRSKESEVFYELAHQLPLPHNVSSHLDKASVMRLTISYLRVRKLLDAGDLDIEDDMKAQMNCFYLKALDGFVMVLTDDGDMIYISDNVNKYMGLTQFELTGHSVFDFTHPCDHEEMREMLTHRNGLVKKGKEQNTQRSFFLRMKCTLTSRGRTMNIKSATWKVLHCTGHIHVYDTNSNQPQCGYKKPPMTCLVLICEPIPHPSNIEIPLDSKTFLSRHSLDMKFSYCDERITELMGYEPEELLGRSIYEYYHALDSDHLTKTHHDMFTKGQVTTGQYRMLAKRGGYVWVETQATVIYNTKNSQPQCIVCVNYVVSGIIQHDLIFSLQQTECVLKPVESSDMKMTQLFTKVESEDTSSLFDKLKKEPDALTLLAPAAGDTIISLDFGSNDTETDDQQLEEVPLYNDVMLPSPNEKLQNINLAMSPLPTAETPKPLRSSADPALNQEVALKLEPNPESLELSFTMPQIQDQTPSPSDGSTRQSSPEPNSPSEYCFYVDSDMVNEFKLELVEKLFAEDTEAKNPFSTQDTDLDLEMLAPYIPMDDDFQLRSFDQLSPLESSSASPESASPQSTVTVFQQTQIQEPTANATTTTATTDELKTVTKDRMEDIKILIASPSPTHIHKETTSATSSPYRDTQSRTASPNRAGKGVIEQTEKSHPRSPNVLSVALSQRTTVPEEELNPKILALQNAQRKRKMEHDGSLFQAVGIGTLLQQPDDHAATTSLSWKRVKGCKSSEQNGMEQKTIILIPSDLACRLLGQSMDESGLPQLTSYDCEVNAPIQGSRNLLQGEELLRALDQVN
# Procedure, shortened: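 Activity is fitted in both directions relative to DMSO. Reporter transcripts are read by RT-PCR, fluorescent primer extension and capillary electrophoresis after 24 h chemical treatment. The cells are HepG2 carrying transiently transfected cis-element-driven reporter units responding to endogenous factors.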
# [6] = target: Hepatocyte nuclear factor 6 (Homo sapiens) (UniProt Q9UBC0); test: ATG_HNF6_CIS: Attagene CIS-FACTORIAL HepG2 Assay for human Hepatocyte Nuclear Factor 6 (HNF6) (AID 2282952); conditions: HepG2 Attagene cis-factorial HNF6 reporter transcription; actives raise or lower the signal
# Sequence of Hepatocyte nuclear factor 6 (Homo sapiens) (Q9UBC0 whole entry, looked up, the tested form may be a part): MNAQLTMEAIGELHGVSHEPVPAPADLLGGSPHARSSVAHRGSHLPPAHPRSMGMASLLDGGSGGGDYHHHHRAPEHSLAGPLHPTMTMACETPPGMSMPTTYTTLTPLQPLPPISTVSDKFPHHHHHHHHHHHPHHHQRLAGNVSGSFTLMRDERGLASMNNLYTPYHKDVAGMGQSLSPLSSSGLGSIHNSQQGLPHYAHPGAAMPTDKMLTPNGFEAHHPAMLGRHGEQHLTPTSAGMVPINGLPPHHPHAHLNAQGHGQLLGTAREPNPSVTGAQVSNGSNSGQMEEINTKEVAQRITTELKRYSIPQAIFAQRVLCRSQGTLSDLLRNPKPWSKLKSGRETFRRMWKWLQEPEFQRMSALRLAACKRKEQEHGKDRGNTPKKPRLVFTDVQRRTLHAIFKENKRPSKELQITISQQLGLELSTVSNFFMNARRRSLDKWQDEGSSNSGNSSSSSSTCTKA
# Procedure, shortened: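 Twenty-four-hour chemical treatment of reporter-transfected HepG2 cells precedes RNA isolation, DNase-treated reverse transcription and PCR of reporter sequences. Labelled fragments are sized by capillary electrophoresis and fitted bidirectionally versus DMSO.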
# [7] = target: Heat shock factor protein 1 (Homo sapiens) (UniProt Q00613); test: ATG_HSE_CIS: Attagene CIS-FACTORIAL HepG2 Assay for human Heat Shock Transcription Factor 1 (HSE) (AID 2282953); conditions: HepG2 HSE cis-reporter, Attagene RNA transcription; actives raise or lower the signal
# Sequence of Heat shock factor protein 1 (Homo sapiens) (Q00613 whole entry, looked up): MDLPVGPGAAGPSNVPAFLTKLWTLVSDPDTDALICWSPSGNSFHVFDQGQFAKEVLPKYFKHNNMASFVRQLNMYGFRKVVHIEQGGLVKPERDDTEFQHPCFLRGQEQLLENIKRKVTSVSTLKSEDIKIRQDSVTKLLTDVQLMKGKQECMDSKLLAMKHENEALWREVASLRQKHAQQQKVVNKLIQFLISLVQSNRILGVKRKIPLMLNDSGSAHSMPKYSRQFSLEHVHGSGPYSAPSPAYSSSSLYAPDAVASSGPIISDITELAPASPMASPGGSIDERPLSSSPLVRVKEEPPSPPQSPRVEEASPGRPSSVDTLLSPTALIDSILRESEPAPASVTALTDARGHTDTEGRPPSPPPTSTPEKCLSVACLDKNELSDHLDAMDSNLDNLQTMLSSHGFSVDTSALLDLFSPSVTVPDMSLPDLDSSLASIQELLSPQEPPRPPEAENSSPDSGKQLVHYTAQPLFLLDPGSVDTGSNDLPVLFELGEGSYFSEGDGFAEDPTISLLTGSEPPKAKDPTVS
# Procedure, shortened: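 Endogenous transcription factor activity in transiently transfected HepG2, read as reporter mRNA by RT-PCR with fluorescent capillary electrophoresis after 24 h. Gain or loss of signal fitted versus DMSO baseline.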
# [8] = ATG_MRE_CIS: Attagene CIS-FACTORIAL HepG2 Assay for human Metal Responsive Element (MRE) (AID 2282954); conditions: HepG2 MRE cis-reporter transcription, Attagene multiplex; actives raise or lower the signal
# Procedure, shortened: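 RT-PCR/capillary electrophoresis readout of reporter mRNA, 24 h post-dosing, in HepG2 cells transfected with multiplexed cis-regulated reporter constructs. Gain or loss of signal fitted bidirectionally against DMSO baseline.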
# [9] = ATG_PBREM_CIS: Attagene CIS-FACTORIAL HepG2 Assay for human Phenobarbital-responsive Enhancer Module (PBREM) (AID 2282955); conditions: HepG2 PBREM cis-reporter, Attagene multiplexed transcription; actives raise or lower the signal
# Procedure, shortened: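 Endogenous transcription factor activity was read from reporter transcripts in transiently transfected human HepG2 liver cells after 24 h dosing. RT-PCR products were fluorescently labelled, HpaI-cut and sized by capillary electrophoresis; activity fitted bidirectionally against DMSO baseline.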
# [10] = target: Paired box protein Pax-6 (Homo sapiens) (UniProt P26367); test: ATG_Pax6_CIS: Attagene CIS-FACTORIAL HepG2 Assay for human Paired Box 6 (PAX6) (AID 2282956); conditions: HepG2 CIS-FACTORIAL PAX6 reporter transcription, RNA readout; actives raise or lower the signal
# Sequence of Paired box protein Pax-6 (Homo sapiens) (P26367 whole entry, looked up): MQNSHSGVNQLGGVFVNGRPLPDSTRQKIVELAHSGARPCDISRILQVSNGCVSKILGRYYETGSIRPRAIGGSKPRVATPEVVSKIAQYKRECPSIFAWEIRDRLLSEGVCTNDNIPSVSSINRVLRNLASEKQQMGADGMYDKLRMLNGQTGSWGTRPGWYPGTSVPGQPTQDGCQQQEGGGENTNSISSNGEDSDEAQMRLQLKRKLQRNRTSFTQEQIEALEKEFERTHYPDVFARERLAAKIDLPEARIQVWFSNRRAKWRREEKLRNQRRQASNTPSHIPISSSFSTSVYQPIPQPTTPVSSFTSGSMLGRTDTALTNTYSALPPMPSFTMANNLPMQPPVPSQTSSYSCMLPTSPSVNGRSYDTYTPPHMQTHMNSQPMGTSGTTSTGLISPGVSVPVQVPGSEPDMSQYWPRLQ
# Procedure, shortened: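 Readout: reporter transcript fluorescence after RT-PCR and capillary electrophoresis. Cells: HepG2, transiently transfected with cis-regulated MRTUs. Exposure 24 h. Gain or loss of signal fitted bidirectionally relative to DMSO.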
# [11] = ATG_PXRE_CIS: Attagene CIS-FACTORIAL HepG2 Assay for human Pregnane X Receptor Element (PXRE) (AID 2282957); conditions: HepG2 Attagene CIS-FACTORIAL PXRE reporter, mRNA; actives raise or lower the signal
# Procedure, shortened: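 Bidirectional activity, baselined to DMSO, derived from reporter mRNA fluorescence (RT-PCR plus capillary electrophoresis) in HepG2 cells bearing cis-promoter reporter units, 24 h exposure.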
# [12] = ATG_RORE_CIS: Attagene CIS-FACTORIAL HepG2 Assay for human RAR-related Orphan Receptor Element (RORE) (AID 2282959); conditions: HepG2 Attagene cis-factorial RORE reporter, mRNA; actives raise or lower the signal
# Procedure, shortened: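 RORE reporter transcripts reflecting endogenous factor activity were read after 24 h compound exposure of transfected HepG2 cells, using reverse transcription, PCR, fluorescent labelling and capillary electrophoresis sizing. Gain or loss fitted against DMSO.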
# [13] = ATG_Sox_CIS: Attagene CIS-FACTORIAL HepG2 Assay for human SRY-box transcription factor (SOX) (AID 2282960); conditions: HepG2 Attagene cis-factorial SOX reporter, mRNA; actives raise or lower the signal
# Procedure, shortened: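 Reporter transcripts, measured by RT-PCR and capillary electrophoresis of labelled fragments, report endogenous SOX transcription factor activity. Transiently transfected human HepG2 cells receive chemical for 24 h; changes in either direction are fitted relative to DMSO.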
# [14] = target: Transcription factor Sp1 (Homo sapiens) (UniProt P08047); test: ATG_Sp1_CIS: Attagene CIS-FACTORIAL HepG2 Assay for human Specificity Protein 1 (Sp1) (AID 2282961); conditions: HepG2 Sp1 cis-reporter transcription, actives raise or lower the signal
# Sequence of Transcription factor Sp1 (Homo sapiens) (P08047 whole entry, looked up): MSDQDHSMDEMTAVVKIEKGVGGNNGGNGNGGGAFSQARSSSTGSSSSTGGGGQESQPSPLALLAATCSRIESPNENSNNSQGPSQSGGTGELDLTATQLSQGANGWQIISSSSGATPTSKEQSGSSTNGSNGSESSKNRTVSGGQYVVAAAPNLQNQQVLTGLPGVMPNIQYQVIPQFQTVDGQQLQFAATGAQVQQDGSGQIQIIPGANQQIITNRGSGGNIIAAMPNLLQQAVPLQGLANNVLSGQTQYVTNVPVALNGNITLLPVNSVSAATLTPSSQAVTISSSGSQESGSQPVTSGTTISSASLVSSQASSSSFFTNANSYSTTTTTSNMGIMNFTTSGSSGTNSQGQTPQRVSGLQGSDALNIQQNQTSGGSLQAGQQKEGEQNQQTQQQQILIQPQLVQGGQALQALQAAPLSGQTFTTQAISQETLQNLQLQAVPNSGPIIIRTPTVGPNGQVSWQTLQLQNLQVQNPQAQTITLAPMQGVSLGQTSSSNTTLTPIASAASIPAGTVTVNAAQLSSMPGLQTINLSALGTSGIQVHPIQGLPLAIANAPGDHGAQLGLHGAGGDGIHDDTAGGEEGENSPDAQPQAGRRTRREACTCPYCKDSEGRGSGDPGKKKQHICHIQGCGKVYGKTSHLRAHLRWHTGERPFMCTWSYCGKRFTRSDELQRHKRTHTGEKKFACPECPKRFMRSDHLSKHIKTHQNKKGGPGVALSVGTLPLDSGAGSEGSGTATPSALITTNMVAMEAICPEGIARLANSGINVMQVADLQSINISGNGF
# Procedure, shortened: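 Read-out is reporter transcript level, measured by RT-PCR and fluorescent capillary electrophoresis after 24 h chemical treatment. System: transiently transfected HepG2 cells reporting endogenous transcription factor activity; gain or loss fitted against DMSO baseline.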
# [15] = target: Signal transducer and activator of transcription 3 (Homo sapiens) (UniProt P40763); test: ATG_STAT3_CIS: Attagene CIS-FACTORIAL HepG2 Assay for human Signal Transducer and Activator of Transcription 3 (STAT3) (AID 2282963); conditions: HepG2, Attagene cis-factorial STAT3 reporter transcription; actives raise or lower the signal
# Sequence of Signal transducer and activator of transcription 3 (Homo sapiens) (P40763 whole entry, looked up, the tested form may be a part): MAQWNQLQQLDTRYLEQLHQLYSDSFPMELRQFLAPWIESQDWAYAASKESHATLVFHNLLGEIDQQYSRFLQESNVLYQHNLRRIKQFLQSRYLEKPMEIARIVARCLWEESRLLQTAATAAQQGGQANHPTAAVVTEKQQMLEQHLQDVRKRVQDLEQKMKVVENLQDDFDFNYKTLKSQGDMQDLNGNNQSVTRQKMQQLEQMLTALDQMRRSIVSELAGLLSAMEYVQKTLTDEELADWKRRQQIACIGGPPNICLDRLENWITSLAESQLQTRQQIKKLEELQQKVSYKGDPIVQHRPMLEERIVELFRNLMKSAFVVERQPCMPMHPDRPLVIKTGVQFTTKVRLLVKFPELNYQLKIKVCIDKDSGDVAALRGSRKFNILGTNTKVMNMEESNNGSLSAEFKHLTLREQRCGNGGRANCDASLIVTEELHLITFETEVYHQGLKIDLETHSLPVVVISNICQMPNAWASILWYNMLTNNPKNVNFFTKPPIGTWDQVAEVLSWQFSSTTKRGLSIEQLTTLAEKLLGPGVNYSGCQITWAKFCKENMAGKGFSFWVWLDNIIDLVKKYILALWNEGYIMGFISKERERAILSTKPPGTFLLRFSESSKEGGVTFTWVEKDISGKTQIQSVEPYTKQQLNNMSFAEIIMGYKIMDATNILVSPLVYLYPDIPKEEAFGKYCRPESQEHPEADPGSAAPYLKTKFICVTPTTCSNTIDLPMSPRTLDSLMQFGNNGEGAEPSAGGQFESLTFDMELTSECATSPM
# Procedure, shortened: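 Readout: fluorescent reporter mRNA fragments resolved by capillary electrophoresis. Setup: HepG2 transfected with MRTUs reporting endogenous transcription-factor activity, dosed 24 h. Gain or loss of signal fitted bidirectionally against DMSO control.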
# [16] = ATG_TA_CIS: Attagene CIS-FACTORIAL HepG2 Assay for human TA Basal Promoter (AID 2282964); conditions: HepG2 Attagene CIS-factorial TA basal promoter reporter; actives raise or lower the signal
# Procedure, shortened: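 Background-control readout: TA basal promoter reporter mRNA, fitted in both directions relative to DMSO. Measured by RT-PCR and capillary electrophoresis 24 hours after treating HepG2 human liver cells transiently carrying multiplexed cis-regulated reporter constructs.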
# [17] = ATG_M_32_CIS: Attagene CIS-FACTORIAL HepG2 Assay for M32 Transcription Factor (Internal Marker) (AID 2282949); conditions: HepG2 Attagene cis-factorial M32 reporter, mRNA; actives raise or lower the signal;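 also: background control marker of the multiplexed CIS panel rather than a real target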
# Procedure, shortened: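 Using DMSO as baseline, bidirectional curve fits were applied to reporter mRNA signals. These came from transiently transfected HepG2 cells exposed for 24 h, with RNA analysed by RT-PCR, FAM primer extension, HpaI digestion and CE.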
# [18] = ATG_SREBP_CIS: Attagene CIS-FACTORIAL HepG2 Assay for human Sterol Regulatory Element Binding (SREBP) (AID 2282962); conditions: HepG2 Attagene cis-factorial SREBP reporter, mRNA; actives raise or lower the signal
# Procedure, shortened: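 Readout: fluorescent reporter-transcript peaks resolved by capillary electrophoresis after RT-PCR. Cells were human HepG2 carrying transfected cis-promoter reporter constructs, dosed for 24 h. Gain or loss of signal was fitted against DMSO controls.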
# [19] = ATG_TCF_b_cat_CIS: Attagene CIS-FACTORIAL HepG2 Assay for human T-Cell-Factor with beta-catenin (TCF/b-cat) (AID 2282965); conditions: HepG2 TCF/beta-catenin cis-reporter transcription, actives raise or lower the signal
# Procedure, shortened: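 HepG2 cells transiently transfected with cis-promoter-driven multiplexed reporter units; reporter mRNA measured 24 h after dosing by RT-PCR, FAM labelling, HpaI digestion and capillary electrophoresis. Bidirectional fitting relative to DMSO baseline.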
# [20] = ATG_PPRE_CIS: Attagene CIS-FACTORIAL HepG2 Assay for human Peroxisome Proliferator-activated Response Element (PPRE) (AID 2282958); conditions: HepG2 PPRE cis-element reporter, Attagene transcription factor profiling; actives raise or lower the signal
# Procedure, shortened: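 Endogenous PPRE-driven transcription is measured in HepG2 cells carrying transfected multi-reporter constructs. Reporter transcripts are quantified by RT-PCR, HpaI digestion and capillary electrophoresis 24 h after dosing. DMSO baseline, bidirectional fit.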
smiles,measurement,setting,value
CC(C)(C)c1ccccc1OP(=O)(Oc1ccccc1)Oc1ccccc1,AC50,[1],26.5 µM (active)
same,outcome,[2],inactive
same,AC50,[3],50.2 µM (active)
same,outcome,[4],inactive
same,outcome,[5],inactive
same,outcome,[6],inactive
same,outcome,[7],inactive
same,outcome,[8],inactive
same,outcome,[9],inactive
same,outcome,[10],inactive
same,AC50,[11],0.576 µM (active)
same,outcome,[12],inactive
same,outcome,[13],inactive
same,outcome,[14],inactive
same,outcome,[15],inactive
same,outcome,[16],inactive
CC(Cc1ccc(OCC(=O)O)cc1)NCC(O)c1csc(C(F)(F)F)n1 (configuration not stated),outcome,[2],inactive
same,outcome,[3],inactive
same,outcome,[17],inactive
same,outcome,[4],inactive
same,outcome,[5],inactive
same,outcome,[6],inactive
same,outcome,[7],inactive
same,outcome,[8],inactive
same,outcome,[9],inactive
same,outcome,[10],inactive
same,outcome,[11],inactive
same,outcome,[12],inactive
same,outcome,[13],inactive
same,outcome,[14],inactive
same,outcome,[18],inactive
same,outcome,[15],inactive
same,outcome,[19],inactive
Cc1c([N+](=O)[O-])cc2c(c1[N+](=O)[O-])C(C)(C)CC2(C)C,outcome,[1],inactive
same,outcome,[2],inactive
same,outcome,[3],inactive
same,outcome,[4],inactive
same,outcome,[5],inactive
same,outcome,[6],inactive
same,outcome,[7],inactive
same,outcome,[8],inactive
same,outcome,[9],inactive
same,outcome,[10],inactive
same,AC50,[11],0.964 µM (active)
same,outcome,[12],inactive
same,outcome,[13],inactive
same,outcome,[14],inactive
same,outcome,[15],inactive
same,outcome,[19],inactive
Nc1cc2c3c(c1)C(c1ccccc1)=N[C@@H](NC(=O)c1cccnc1)C(=O)N3CC2,outcome,[2],inactive
same,outcome,[3],inactive
same,outcome,[17],inactive
same,outcome,[4],inactive
same,outcome,[5],inactive
same,outcome,[6],inactive
same,outcome,[7],inactive
same,AC50,[8],71.5 µM (active)
same,AC50,[9],41.9 µM (active)
same,outcome,[10],inactive
same,AC50,[11],26.5 µM (active)
same,AC50,[12],17.5 µM (active)
same,outcome,[13],inactive
same,outcome,[14],inactive
same,AC50,[18],66.8 µM (active)
same,outcome,[15],inactive
same,outcome,[16],inactive
same,outcome,[19],inactive
CCC1(c2ccccc2)C(=O)N=C(O)NC1=O (configuration not stated),outcome,[3],inactive
same,outcome,[4],inactive
same,outcome,[5],inactive
same,outcome,[6],inactive
same,outcome,[7],inactive
same,outcome,[8],inactive
same,outcome,[9],inactive
same,outcome,[10],inactive
same,AC50,[11],100 µM (active)
same,outcome,[20],inactive
same,outcome,[12],inactive
same,outcome,[13],inactive
same,outcome,[14],inactive
same,outcome,[18],inactive
same,outcome,[15],inactive
same,outcome,[16],inactive
same,outcome,[19],inactive
Nc1ccc(Cl)cc1,outcome,[2],inactive
same,outcome,[3],inactive
same,outcome,[17],inactive
same,outcome,[4],inactive
same,outcome,[5],inactive
same,outcome,[6],inactive
same,outcome,[7],inactive
same,outcome,[8],inactive
same,outcome,[9],inactive
same,outcome,[10],inactive
same,outcome,[11],inactive
same,outcome,[12],inactive
same,outcome,[13],inactive
same,outcome,[14],inactive
same,outcome,[15],inactive
CCOS(=O)(=O)OCC,outcome,[2],inactive
same,outcome,[3],inactive
same,outcome,[4],inactive
same,outcome,[5],inactive
same,outcome,[6],inactive
same,outcome,[8],inactive
same,outcome,[9],inactive
same,outcome,[10],inactive
same,outcome,[11],inactive
same,outcome,[12],inactive
same,outcome,[13],inactive
same,outcome,[14],inactive
same,outcome,[18],inactive
same,outcome,[15],inactive
same,outcome,[19],inactive
[N-]=[N+]=[N-],outcome,[2],inactive
same,outcome,[3],inactive
same,outcome,[17],inactive
same,outcome,[4],inactive
same,outcome,[5],inactive
same,outcome,[6],inactive
same,outcome,[7],inactive
same,outcome,[8],inactive
same,outcome,[9],inactive
same,outcome,[10],inactive
same,outcome,[11],inactive
same,outcome,[12],inactive
same,outcome,[13],inactive
same,outcome,[14],inactive
same,outcome,[18],inactive
same,outcome,[15],inactive
same,outcome,[16],inactive
same,outcome,[19],inactive
